Assay results as given in PubChem BioAssay (NCI).
Compounds without any hit were thinned out: in the full panel of roughly 83,000, 20% have a hit.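 Interpretation: 100, growth as untreated; towards 0, rising growth inhibition; 0, no net growth; 0 to -100, cell death. Compounds scoring below 10 were considered active.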 Values without a mark were called inactive. Calls of active or inactive are those of the source.

Columns and labels:
Test in all cases: NCI-60 one-dose screen, 48 h (100 = growth as untreated, 0 = no growth, -100 = all killed)
Settings in all cases: 10 µM unless noted
[1] = test system: HCT-15 colon
[2] = test system: HT29 colon
[3] = test system: SNB-75 CNS
[4] = test system: SNB-19 CNS
[5] = test system: U251 CNS
[6] = test system: PC-3 prostate
[7] = test system: SK-MEL-5 melanoma
[8] = test system: UACC-62 melanoma
[9] = test system: LOX IMVI melanoma
[10] = test system: SK-MEL-28 melanoma
[11] = test system: SK-MEL-2 melanoma
[12] = test system: EKVX NSCLC
[13] = test system: SN12C renal
[14] = test system: TK-10 renal
[15] = test system: ACHN renal
[16] = test system: CAKI-1 renal
[17] = test system: CCRF-CEM leukemia
[18] = test system: MOLT-4 leukemia
[19] = test system: A498 renal
[20] = test system: UO-31 renal

| Structure (SMILES) | growth [1] | growth [2] | growth [3] | growth [4] | growth [5] | growth [6] | growth [7] | growth [8] | growth [9] | growth [10] | growth [11] | growth [12] | growth [13] | growth [14] | growth [15] | growth [16] | growth [17] | growth [18] | growth [19] | growth [20] |
| --- | --- | --- | --- | --- | --- | --- | --- | --- | --- | --- | --- | --- | --- | --- | --- | --- | --- | --- | --- | --- |
| C#C[C@]1(O)CC[C@H]2[C@@H]3CC=C4c5nc(Nc6ccccc6[N+](=O)[O-])sc5CC[C@]4(C)[C@H]3CC[C@@]21C | 35.3% | 55.7% | 17.9% | 76.6% | 39.7% | 41.8% | 60.6% | 67.8% | 73.1% | 62.1% | 56.7% | 67.4% | 79.5% | 72.4% | 70.7% | 38.9% | 61.9% | 43.7% | – | – |
| COc1cc(-c2cc(-c3ccc(Nc4ncnc5cc(Cl)ccc45)cc3)nc(N3CCCCC3)n2)cc(OC)c1OC | 99.5% | 87.7% | 108% | 100% | 98.9% | 88.1% | 97.7% | 95.5% | 97.3% | 108% | 91% | 102% | 90.9% | 111% | 96.8% | 93.1% | 107% | 90.8% | 89.5% | – |
| CC(C)(C)OC(=O)N1C=C/C(=C\Cn2cc(-c3ccccc3)nn2)CC1 | 86.9% | 99.1% | 78.8% | 73.1% | 91.8% | 82.7% | 36.7% | 65.6% | 76.9% | 72.7% | 64% | – | 73.7% | 98.6% | 68.7% | 67% | 2.78% (active) | 65.2% | 54.2% | 54.6% |
| COc1ccc2c(c1)C(C)Cc1c(Cl)nc(C)nc1N2C (stereo not given) | 18.4% | -13.3% (active) | 39.3% | 24.7% | 21.9% | 14.8% | 24% | 27% | 43.7% | 80.1% | 37.3% | – | 32.6% | 44.4% | 55.2% | 25.4% | 14.7% | 20.3% | -5.78% (active) | 50.9% |
| Nc1nc(Cl)c2ncn(Cc3cc4c(cc3I)OCO4)c2n1 | 25.1% | 9.61% (active) | 73.5% | 61.9% | 53.5% | 39.1% | 72% | 45.7% | 11.8% | 87.7% | 57.1% | – | 33% | 23.6% | 56.7% | 47.5% | – | 52.6% | 61.8% | 34.7% |
| COc1cc2c(c(OC)c1)C1c3cc(OC)ccc3NC(=O)N1CC2 (stereo not given) | 49.7% | 32.3% | 83.2% | 87.5% | 74.9% | 77.7% | 82.2% | 66% | 89.7% | 88.9% | 45.5% | – | 88.5% | 82.5% | 100% | 77.8% | 88.2% | 72.9% | 74.7% | – |
| O=[N+]([O-])c1cc([N+](=O)[O-])c(NN=C(c2ccc(O)cc2)c2ccc(O)cc2)cc1Cl | -85.8% (active) | -82.6% (active) | -15.6% (active) | 89.4% | -99.9% (active) | -80.8% (active) | 59.5% | 18.4% | -94% (active) | -90.3% (active) | -94% (active) | – | -78.6% (active) | -57% (active) | -62.7% (active) | 42.3% | 82.1% | 53.4% | 73.4% | -98.4% (active) |
| CC1(C)CC[C@]23CC[C@]4(C)[C@H](CC[C@@H]5[C@@]6(C)C/C(=C/c7cccnc7)C(=O)C(C)(C)[C@@H]6CC[C@]54C)[C@H]2[C@H]1OC3=O | 42.7% [100 µM] | 23.2% [100 µM] | 19.8% [100 µM] | 59.6% [100 µM] | 34% [100 µM] | 29.8% [100 µM] | -44.4% [100 µM] (active) | 28.4% [100 µM] | 29.2% [100 µM] | 21.4% [100 µM] | 27.6% [100 µM] | – | 41.5% [100 µM] | 55% [100 µM] | 36.9% [100 µM] | 40.6% [100 µM] | 19.3% [100 µM] | 19.4% [100 µM] | 31.5% [100 µM] | 34.8% [100 µM] |
| CCOC(=O)COc1ccc2c(c1)O/C(=C\c1ccc(O)cc1)C2=O | 101% | 108% | 87.7% | 102% | 107% | 112% | 102% | 98.9% | 97.9% | 106% | 116% | – | 98.7% | 106% | 102% | 93.1% | 118% | 117% | 88.6% | 78.5% |
| CC1(C)C(=O)/C(=C\c2ccco2)C[C@]2(C)[C@H]3CC=C4[C@@H]5C[C@](C)(C(=O)O)CC[C@]5(C)CC[C@@]4(C)[C@]3(C)CC[C@@H]12 | -86.4% [100 µM] (active) | -50.8% [100 µM] (active) | -82.5% [100 µM] (active) | -91.7% [100 µM] (active) | -80.8% [100 µM] (active) | -32.2% [100 µM] (active) | -72.7% [100 µM] (active) | -83.7% [100 µM] (active) | -93.6% [100 µM] (active) | -75.1% [100 µM] (active) | -57.5% [100 µM] (active) | – | -50.8% [100 µM] (active) | -46.1% [100 µM] (active) | -79.9% [100 µM] (active) | -66.6% [100 µM] (active) | -22.7% [100 µM] (active) | -21% [100 µM] (active) | -89.2% [100 µM] (active) | -95.5% [100 µM] (active) |
| C1=C[C@H]2O[C@@H]1c1ccc3[nH]ccc3c12 | 78.8% | 87.7% | 83.4% | 96.8% | 103% | 98% | 90.4% | 78.8% | 100% | 94% | 95.7% | – | 102% | 105% | 107% | 89.6% | 90.7% | 56% | 98.6% | 98.3% |
| O=C1COCCN1c1ccc(NCc2cn(Cc3ccccc3)c3ccccc23)cc1 | 90.7% | 109% | 81.7% | 93.2% | 86.8% | 89% | 91.5% | 21.6% | 92% | 102% | 97.6% | – | 96.2% | 12.3% | 101% | -9.69% (active) | 96.4% | 102% | -88.4% (active) | 63% |
| N#Cc1c(N2CCOCC2)nc(=S)[nH]c1-c1ccco1 | 71.4% | 63.7% | 15.9% | 83.8% | 76.4% | 42.6% | 62.6% | 43.7% | 63.7% | 77.6% | 37.1% | – | 77.6% | 47.1% | 64.2% | 58.2% | 49.6% | 64.5% | -1.37% (active) | 66% |
| COC(=O)[C@]1(C)CC[C@]2(C)CC[C@]3(C)C(=CC(=O)[C@@H]4[C@@]5(C)CCC(=O)NC(C)(C)[C@@H]5CC[C@]43C)[C@@H]2C1 | -19.6% [100 µM] (active) | -55% [100 µM] (active) | -83.3% [100 µM] (active) | -89.8% [100 µM] (active) | -89.2% [100 µM] (active) | -65.8% [100 µM] (active) | -94% [100 µM] (active) | -88.9% [100 µM] (active) | -97.7% [100 µM] (active) | -67.3% [100 µM] (active) | -83.2% [100 µM] (active) | – | -81.1% [100 µM] (active) | -26.3% [100 µM] (active) | -39.8% [100 µM] (active) | -20% [100 µM] (active) | -25.4% [100 µM] (active) | – | -91.4% [100 µM] (active) | – |
| O=C(CSc1nccc(Nc2ccc(S(=O)(=O)Nc3ccccn3)cc2)n1)c1ccc(Cl)cc1 | 99.9% | 107% | 101% | 97.1% | 93.9% | 84.3% | 70.8% | 82.4% | 87.6% | 118% | 97.8% | – | 90.7% | 109% | 89.8% | 83% | -44.8% (active) | 81.4% | 115% | 71.3% |
